Consider 15 compounds from PubChem BioAssay (NCI).

About 83,000 compounds went through this panel and 20% of them were active in at least one assay; those are over-represented in the sample as a whole.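 Compound tested at a single concentration for 48 hours in 96-well plates; a percent growth value below 10 was scored as active.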 Values without a mark were called inactive. Active and inactive are the calls of the source.

Some test systems named below: K-562 leukemia; MALME-3M melanoma; MDA-MB-231 breast; RXF 393 renal; SF-295 CNS; SF-539 CNS; UACC-257 melanoma; M14 melanoma; HCT-15 colon; SF-268 CNS.
Holding throughout (test): NCI-60 one-dose screen, 48 h (100 = growth as untreated, 0 = no growth, -100 = all killed)
Common to all, as to conditions: 10 µM

`Fc1ccc(-c2nnc(-c3c(-c4ccc(F)cc4)nc4ccccn34)o2)cc1`: the growth in the experiment on K-562 leukemia is 87.2%; in the experiment on MALME-3M melanoma, 120%; in the experiment with MDA-MB-231 breast, 78.9%; in the experiment with RXF 393 renal it was 85.9%; in the experiment on SF-295 CNS, 88.7%; with SF-539 CNS it was -10.1% (active). For the same compound, the figures for the growth in the experiment on UACC-257 melanoma, with M14 melanoma and in the experiment on HCT-15 colon were 85.1%, 116% and 98.5%, respectively.
For `CN1CCC(CNc2cc(C3(C(=O)Nc4cc(C(=O)Nc5ccc(Cl)c(C(F)(F)F)c5)ccc4F)CC3)ncn2)CC1`, the growth in the experiment with K-562 leukemia was -60.3% (active); in the experiment on MALME-3M melanoma, -67.7% (active); in the experiment with MDA-MB-231 breast, -32.2% (active); in the experiment on RXF 393 renal, -46.8% (active); in the experiment with SF-268 CNS it was 18.2%; with SF-295 CNS, -54.4% (active). Besides, the values for the growth in the experiment on SF-539 CNS, in the experiment with M14 melanoma and in the experiment on HCT-15 colon were -57.2% (active), -52% (active) and -20.3% (active), respectively.
Regarding `O=C(Nc1cccc(Br)c1)c1cc(=O)[nH]c2ccccc12`, the growth in the experiment with K-562 leukemia was 55.8%; in the experiment on MALME-3M melanoma, 101%; in the experiment with MDA-MB-231 breast it was 93.6%; in the experiment with RXF 393 renal, 77.4%; in the experiment on SF-268 CNS, 94.8%; with SF-295 CNS, 112%. Also, the growth with SF-539 CNS was 92%; in the experiment with M14 melanoma, 104%; with HCT-15 colon, 92.4%.
For the compound `CC12O[C@H](C[C@@H](OC(=O)c3ccccc3)[C@H]1O)n1c3ccccc3c3c4c(c5c6ccccc6n2c5c31)C(=O)NC4=O`, the growth was 71% in the experiment on K-562 leukemia; 46.4% in the experiment on MALME-3M melanoma; 53.3% with MDA-MB-231 breast; 15.6% in the experiment on RXF 393 renal; 61.4% with SF-268 CNS; 45.8% with SF-295 CNS. Moreover, the growth in the experiment on SF-539 CNS is 86.6%; in the experiment with M14 melanoma it was 44.4%; in the experiment with HCT-15 colon, 77.7%.
Take `Clc1ccc(Nc2ccnc(NCCNc3ccnc4cc(Cl)ccc34)n2)cc1`: the growth is -54.6% (active) in the experiment with K-562 leukemia; -83.6% (active) in the experiment on MALME-3M melanoma; -20.4% (active) in the experiment on MDA-MB-231 breast; 0.0582% (active) with RXF 393 renal; -10.7% (active) in the experiment on SF-268 CNS; -58.9% (active) in the experiment with SF-295 CNS. The growth is -94.5% (active) in the experiment with SF-539 CNS, -86.8% (active) with M14 melanoma and 3.75% (active) in the experiment with HCT-15 colon.
Consider `COc1ccc(Nc2cc(C)nc(NCCCNc3ccnc4cc(Cl)ccc34)n2)cc1`, for which the growth is -42.2% (active) with K-562 leukemia; -86.2% (active) in the experiment with MALME-3M melanoma; -67.7% (active) in the experiment with MDA-MB-231 breast; -90.4% (active) with RXF 393 renal; -54.5% (active) with SF-268 CNS; -78.8% (active) in the experiment on SF-295 CNS. In addition, the growth in the experiment with SF-539 CNS is -100% (active); with M14 melanoma, -81.1% (active); with HCT-15 colon, -55.8% (active).
`CCN(CCCCCCN1CC(=O)N(CCCCCCN(CC)Cc2ccccc2OC)CC1=O)Cc1ccccc1OC`: the growth in the experiment with K-562 leukemia was 4.44% (active); in the experiment on MALME-3M melanoma, 109%; in the experiment on MDA-MB-231 breast, 93.4%; in the experiment on SF-268 CNS it was 90.6%; in the experiment on SF-295 CNS it was 72.2%; in the experiment with SF-539 CNS it was 92.8%. Also, the growth with UACC-257 melanoma was 108%; in the experiment on M14 melanoma, 82.5%; in the experiment with HCT-15 colon, 83.5%.
With `Cc1cc(Cl)nc(N(CCCNc2ccnc3cc(Cl)ccc23)Cc2cccs2)n1`, the growth in the experiment on K-562 leukemia is -11.7% (active); with MALME-3M melanoma, -30% (active); with MDA-MB-231 breast it was 17.2%; in the experiment with RXF 393 renal it was 0.398% (active); in the experiment with SF-268 CNS it was 38.6%; in the experiment on SF-295 CNS, 13.1%. Also, the growth in the experiment with SF-539 CNS is 3.33% (active); in the experiment with M14 melanoma, -7.28% (active); with HCT-15 colon, 8.59% (active).
Turning to `CCCCCCCCN(CCCCCCCC)CCCCCCCCCN1CCCc2cc(OC)ccc21`, the growth in the experiment with K-562 leukemia was 80.4%; with MALME-3M melanoma it was 104%; in the experiment with MDA-MB-231 breast, 89.9%; in the experiment with SF-268 CNS, 99.9%; in the experiment on SF-295 CNS, 88.5%; in the experiment on SF-539 CNS, 104%. Moreover, the figures for the growth in the experiment on UACC-257 melanoma, in the experiment on M14 melanoma and with HCT-15 colon were 106%, 93.8% and 89.3%, respectively.
In the case of `COc1ccc(-c2nc3ccccn3c2-c2nnc(-c3cc(OC)c(OC)c(OC)c3)o2)cc1`, the growth with K-562 leukemia is 102%; with MALME-3M melanoma, 51.5%; with MDA-MB-231 breast, 46.9%; with RXF 393 renal it was 74.3%; in the experiment with SF-295 CNS, 64.9%; with SF-539 CNS, 52.8%. The growth in the experiment on UACC-257 melanoma is 84.2%; in the experiment with HCT-15 colon, 71.6%.
Take `COc1cc(/C(=C2/O[C@@H]([C@H]3COC(C)(C)O3)[C@H]3OC(C)(C)O[C@@H]23)c2ccc3ccccc3c2)cc(OC)c1OC`: the growth with K-562 leukemia was 28.1%; in the experiment on MALME-3M melanoma it was -25.4% (active); in the experiment on MDA-MB-231 breast, 13.6%; with SF-268 CNS, -16.9% (active); in the experiment with SF-295 CNS, 46.6%; in the experiment on SF-539 CNS it was 26.4%. The growth is 45.9% with UACC-257 melanoma, 62.8% with M14 melanoma and 59.7% in the experiment with HCT-15 colon.
Take `O=C(Nc1nc2ccc(F)cc2s1)c1cc(-c2ccc(F)cc2)n2nc(-c3ccccc3)cc2n1`: the growth in the experiment with K-562 leukemia was 99.9%; with MALME-3M melanoma, -1.39% (active); in the experiment on MDA-MB-231 breast, 83.5%; in the experiment with RXF 393 renal, 104%; in the experiment on SF-295 CNS it was 94.8%; in the experiment on SF-539 CNS, 93.6%. Further, the growth in the experiment on UACC-257 melanoma is 59.2%; in the experiment with M14 melanoma, 81%; in the experiment on HCT-15 colon, 90.8%.
On to `CN(C)CCNC(=O)c1cccn2c(=O)c3cc4ccccc4cc3nc12`, for which the growth in the experiment on K-562 leukemia is 4.58% (active); in the experiment with MALME-3M melanoma, -45.2% (active); in the experiment with MDA-MB-231 breast, 22%; in the experiment with RXF 393 renal it was -89.5% (active); in the experiment on SF-268 CNS it was -14.9% (active); in the experiment on SF-295 CNS, -19.7% (active). Further, the growth in the experiment with SF-539 CNS was 1.59% (active); in the experiment on HCT-15 colon it was 12.7%.
`COc1ccc(-c2nc3sccn3c2-c2nc3c([nH]2)C(=O)c2ccccc2C3=O)cc1`: the growth in the experiment on K-562 leukemia was 84.8%; in the experiment with MALME-3M melanoma it was 151%; in the experiment on MDA-MB-231 breast, 96.1%; with RXF 393 renal, 98.2%; with SF-295 CNS, 87.2%; with SF-539 CNS it was 98%. Also, the growth in the experiment on UACC-257 melanoma is 89.2%; with M14 melanoma, 130%; with HCT-15 colon it was 87.8%.
As to `COc1ccc(-c2nc3ncccn3c2-c2nnc(-c3ccc(F)cc3)o2)cc1`, the growth is 87.7% with K-562 leukemia; 122% in the experiment with MALME-3M melanoma; 88.9% with MDA-MB-231 breast; 111% with RXF 393 renal; 97.1% in the experiment with SF-295 CNS; 94.5% in the experiment with SF-539 CNS. The growth with UACC-257 melanoma is 105%; in the experiment on M14 melanoma it was 110%; in the experiment with HCT-15 colon it was 93.8%.
